Measurements taken from PubChem BioAssay (NCI).
This is part of a sample that, as a whole, favours compounds with a hit. Of some 79,000 tested, about 15% had one in any assay. Activity calls are given as the source filed them. Rule as the data show it: active = growth inhibition above about 70%; inactive = the rest.

Legend:
[1] = NCI Yeast Anticancer Drug Screen. Data for the rad52 strain (AID 147);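 also: 0% = growth of vehicle-treated control cultures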; details: S. cerevisiae rad52 mutant growth inhibition, hits give high values
Procedure, shortened: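 Screen used a yeast mutant impaired in DNA repair. After compound exposure, growth was measured. Values reflect inhibition compared with vehicle-treated cells.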

[2] = NCI Yeast Anticancer Drug Screen. Data for the wt1 strain (AID 149);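 also: 0% = growth of vehicle-treated wt1 cultures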; details: S. cerevisiae wt1 strain (SPY 50644) growth inhibition, hits give high values
Procedure, shortened: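 Each compound is tested on wt1 yeast and the loss of growth versus vehicle gives the inhibition value.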

[3] = NCI Yeast Anticancer Drug Screen. Data for the rad50EPP+ strain (AID 151);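 also: 0% = growth of vehicle-treated control cultures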; details: S. cerevisiae rad50 mutant strain, hits give high values
Procedure, shortened: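 Exposing the rad50EPP+ strain to each compound, growth was compared with vehicle-only cultures to give inhibition.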

[4] = NCI Yeast Anticancer Drug Screen. Data for the mgt1 strain (AID 153); details: S. cerevisiae mgt1 mutant growth inhibition, hits give high values
Procedure, shortened: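 Genetically defined yeast (mgt1) treated with compound; inhibition of growth expressed against vehicle-treated controls.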

[5] = NCI Yeast Anticancer Drug Screen. Data for the rad50 strain (AID 155);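 also: 0% = growth of vehicle-only cultures of the same strain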; details: S. cerevisiae rad50 strain growth inhibition, hits give high values
Procedure, shortened: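 Vehicle-treated cultures provide the reference for the growth inhibition reported for compound-exposed, repair-deficient yeast.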

[6] = NCI Yeast Anticancer Drug Screen. Data for the mec2-1 strain (AID 157); details: S. cerevisiae mec2-1 strain, hits give high values
Procedure, shortened: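 Readout is yeast growth inhibition, normalised to vehicle-treated controls, in the mec2-1 strain exposed to compound.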

[7] = NCI Yeast Anticancer Drug Screen. Data for the rad14 strain (AID 159);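 also: 0% = growth of vehicle-treated control cultures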; details: S. cerevisiae rad14 strain growth inhibition, hits give high values
Procedure, shortened: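 Inhibition of growth is reported for a repair-deficient yeast mutant following compound treatment, calculated relative to cultures that received vehicle.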

[8] = NCI Yeast Anticancer Drug Screen. Data for the sgs1 mgt1 strain (AID 161);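 also: 0% = growth of cultures given vehicle only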; details: S. cerevisiae sgs1 mgt1 strain, hits give high values
Procedure, shortened: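 Yeast cells carrying a defined DNA-repair defect were exposed to test compounds. Growth inhibition was measured relative to vehicle-treated controls.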

[9] = NCI Yeast Anticancer Drug Screen. Data for the CLN2oe strain (AID 163);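 also: 0% = growth of vehicle-only control cultures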; details: S. cerevisiae CLN2oe strain, hits give high values
Procedure, shortened: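 Values reflect how much compound exposure reduced yeast growth, referenced to vehicle-exposed cells. Assay organism is a strain with a defined genetic change affecting cell-cycle control.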

[10] = NCI Yeast Anticancer Drug Screen. Data for the cln2 rad14 strain (AID 165);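 also: 0% = growth equal to vehicle treated cultures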; details: S. cerevisiae cln2 rad14 strain, hits give high values
Procedure, shortened: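 Relative to vehicle controls, growth inhibition of compound-treated cln2 rad14 yeast was recorded.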

[11] = NCI Yeast Anticancer Drug Screen. Data for the bub3 strain (AID 167); details: S. cerevisiae bub3 mutant strain, hits give high values
Procedure, shortened: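 Mutant yeast screening strain plus compound; vehicle-treated cultures serve as the 0% inhibition reference.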

[12] = NCI Yeast Anticancer Drug Screen. Data for the wt2 strain (AID 169); details: S. cerevisiae wt2 strain growth inhibition, hits give high values
Procedure, shortened: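 Values express reduction in yeast growth under compound treatment, referenced to vehicle-treated cells.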

[13] = NCI Yeast Anticancer Drug Screen. Data for the sgs1 strain (AID 173);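 also: 0% = growth of vehicle-only control cultures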; details: S. cerevisiae sgs1 mutant, hits give high values
Procedure, shortened: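 Treat defined-mutant yeast with compound; measure growth; calculate inhibition relative to vehicle-treated cells.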

[14] = NCI Yeast Anticancer Drug Screen. Data for the mlh1 rad18 strain (AID 175); details: S. cerevisiae mlh1 rad18 strain growth inhibition, hits give high values
Procedure, shortened: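 Test agents were incubated with a yeast strain of defined genotype (DNA damage repair defect). Inhibition of growth was derived by comparison with vehicle-exposed cultures.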

[15] = NCI Yeast Anticancer Drug Screen. Data for the rad18 strain (AID 177); details: S. cerevisiae rad18 mutant growth inhibition, hits give high values
Procedure, shortened: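 A genetically defined yeast mutant impaired in DNA damage repair was treated with test compounds, then its growth was measured against cultures receiving vehicle alone.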

[16] = NCI Yeast Anticancer Drug Screen. Data for the mlh1 strain (AID 171);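 also: 0% = growth of vehicle-treated control cultures of the same strain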; details: S. cerevisiae mlh1 strain growth inhibition, hits give high values
Procedure, shortened: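 Steps: expose the defined-mutant yeast strain to compound; expose a parallel culture to vehicle; measure growth; express compound effect as inhibition relative to the vehicle culture.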

[17] = at 5.0 µM (retest, dose inferred, filed as 0.5)
[18] = at 50.0 µM (retest, dose inferred, filed as 5.0)

Measured: growth inhibition

O=C1NC(=O)C2C3C=CC(C3)C12 (stereo not drawn)
active: [3]; at 33.0 µM 91% | [3]; at 100.0 µM 97% | [4]; at 11.0 µM 89% | [4]; at 33.0 µM 96% | [4]; at 100.0 µM 97% | [8]; [18] 93% | [8]; at 50.0 µM 94.3% | [12]; at 11.0 µM 94% | [12]; at 33.0 µM 97% | [12]; at 100.0 µM 98% | [13]; at 11.0 µM 97% | [13]; at 33.0 µM 98% | [13]; at 100.0 µM 98%
inactive: [1]; at 1.2 µM -7% | [1]; at 3.7 µM 0% | [1]; at 11.0 µM -2% | [1]; at 33.0 µM -7% | [1]; at 100.0 µM -7% | [2]; at 1.2 µM -5% | [2]; at 3.7 µM -5% | [2]; at 11.0 µM -7% | [2]; at 33.0 µM -7% | [2]; at 100.0 µM -5% | [3]; at 1.2 µM 2% | [3]; at 3.7 µM 21% | [3]; at 11.0 µM 67% | [4]; at 1.2 µM -1% | [4]; at 3.7 µM 23% | [5]; at 1.2 µM -6% | [5]; at 3.7 µM -4% | [5]; [17] -149% | [5]; at 11.0 µM 5% | [5]; at 33.0 µM 8% | [5]; [18] -66% | [5]; at 50.0 µM 3.3% | [5]; at 100.0 µM 0% | [6]; at 1.2 µM -1% | [6]; at 3.7 µM 0% | [6]; [17] -46% | [6]; at 11.0 µM 1% | [6]; at 33.0 µM 1% | [6]; [18] -42% | [6]; at 50.0 µM -2% | [6]; at 100.0 µM -2% | [7]; at 1.2 µM -1% | [7]; at 3.7 µM 3% | [7]; at 11.0 µM 0% | [7]; at 33.0 µM -2% | [7]; at 100.0 µM -1% | [8]; [17] 31% | [9]; at 1.2 µM -4% | [9]; at 3.7 µM -1% | [9]; at 11.0 µM 0% | [9]; at 33.0 µM -6% | [9]; at 100.0 µM -3% | [10]; [17] -55% | [10]; [18] -54% | [10]; at 50.0 µM -13.2% | [11]; at 1.2 µM -5% | [11]; at 3.7 µM -4% | [11]; [17] -64% | [11]; at 11.0 µM -7% | [11]; at 33.0 µM -8% | [11]; [18] -62% | [11]; at 50.0 µM -3.55% | [11]; at 100.0 µM -5% | [12]; at 1.2 µM -5% | [12]; at 3.7 µM 40% | [13]; at 1.2 µM -4% | [13]; at 3.7 µM 63% | [14]; [17] -124% | [14]; [18] -123% | [14]; at 50.0 µM 10.6% | [15]; at 1.2 µM -2% | [15]; at 3.7 µM 0% | [15]; at 11.0 µM 0% | [15]; at 33.0 µM 0% | [15]; at 100.0 µM 1%

CCS(=O)(=O)c1ccc(/C=C/C=N/NC(=S)NCC(C)C)cc1
inactive: [1]; at 1.2 µM 5% | [1]; at 3.7 µM 3% | [1]; at 11.0 µM -1% | [1]; at 33.0 µM 3% | [1]; at 100.0 µM 1% | [2]; at 1.2 µM 0% | [2]; at 3.7 µM -3% | [2]; at 11.0 µM 5% | [2]; at 33.0 µM -4% | [2]; at 100.0 µM 4% | [3]; at 1.2 µM 3% | [3]; at 3.7 µM 5% | [3]; at 11.0 µM 5% | [3]; at 33.0 µM 6% | [3]; at 100.0 µM -9% | [4]; at 1.2 µM -2% | [4]; at 3.7 µM 2% | [4]; at 11.0 µM -2% | [4]; at 33.0 µM 5% | [4]; at 100.0 µM 44% | [5]; at 1.2 µM 6% | [5]; at 3.7 µM 3% | [5]; [17] 5% | [5]; at 11.0 µM -4% | [5]; at 33.0 µM 10% | [5]; [18] -7% | [5]; at 50.0 µM 0.25% | [5]; at 100.0 µM 5% | [6]; at 1.2 µM 0% | [6]; at 3.7 µM 1% | [6]; [17] -25% | [6]; at 11.0 µM 2% | [6]; at 33.0 µM 3% | [6]; [18] -24% | [6]; at 50.0 µM 4.2% | [6]; at 100.0 µM 4% | [7]; at 1.2 µM 4% | [7]; at 3.7 µM 3% | [7]; at 11.0 µM 0% | [7]; at 33.0 µM 5% | [7]; at 100.0 µM 3% | [8]; [17] 6% | [8]; [18] 62% | [9]; at 1.2 µM 2% | [9]; at 3.7 µM -2% | [9]; at 11.0 µM -3% | [9]; at 33.0 µM 1% | [9]; at 100.0 µM -7% | [10]; [17] -7% | [10]; [18] 9% | [10]; at 50.0 µM -67.3% | [11]; at 1.2 µM 3% | [11]; at 3.7 µM 4% | [11]; [17] -12% | [11]; at 11.0 µM 0% | [11]; at 33.0 µM 4% | [11]; [18] 50% | [11]; at 50.0 µM 39.1% | [11]; at 100.0 µM 8% | [12]; at 1.2 µM -8% | [12]; at 3.7 µM -5% | [12]; at 11.0 µM -17% | [12]; at 33.0 µM -5% | [12]; at 100.0 µM 55% | [16]; at 1.2 µM 4% | [16]; at 3.7 µM 0% | [16]; at 11.0 µM -3% | [16]; at 33.0 µM 13% | [16]; at 100.0 µM 41% | [15]; at 1.2 µM 6% | [15]; at 3.7 µM 2% | [15]; at 11.0 µM -1% | [15]; at 33.0 µM 5% | [15]; at 100.0 µM 9%
active: [8]; at 50.0 µM 77%
